A selection: hits, their analogues and other compounds. The true share with any hit is near 3.5%.
Mtb FBA inh – inhibitors of M. tuberculosis fructose-bisphosphate aldolase | 360,000 tested, 2.3% active | AID 588726 | inhibition, % at 1 µM | P9WQA3 | purified M. tuberculosis FBA, fluorescence read-out; in the data active = inhibition above about 27%
UGM FP inh – Mtb UDP-galactopyranose mutase inhibition. 320,000 tested, 0.06% active. purified UGM, fluorescence polarization probe displacement. P9WIQ1. inhibition, % at 10 µM. AID 504406; in the data active = inhibition above about 10%, passing the limit was not always enough
Rv3671c protease – inhibitors of M. tuberculosis serine protease Rv3671c. P9WHR9. inhibition, % at 5.96 µM. 320,000 tested, 0.048% active; in the data active = inhibition above about 38%;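 note: extracellular domain of Rv3671c used as enzyme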
Target sequence (P9WHR9 whole entry, looked up, the tested form may be a part): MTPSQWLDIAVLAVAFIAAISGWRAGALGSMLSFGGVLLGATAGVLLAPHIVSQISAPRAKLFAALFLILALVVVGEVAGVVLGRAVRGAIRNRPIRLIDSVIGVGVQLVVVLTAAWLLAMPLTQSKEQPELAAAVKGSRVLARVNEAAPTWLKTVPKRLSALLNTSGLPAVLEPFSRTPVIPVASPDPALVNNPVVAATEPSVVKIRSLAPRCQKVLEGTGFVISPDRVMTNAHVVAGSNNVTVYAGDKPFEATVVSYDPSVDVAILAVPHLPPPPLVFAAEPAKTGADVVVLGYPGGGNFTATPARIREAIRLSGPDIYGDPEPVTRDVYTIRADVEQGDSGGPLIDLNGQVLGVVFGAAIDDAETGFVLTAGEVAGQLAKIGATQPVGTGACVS
GDH-TPI counter – inhibits GDH-TPI coupling enzymes, artifact for Mtb FBA screen | GDH-TPI coupled enzyme counterscreen, NADH absorbance | AID 588335 | inhibition, % at 4.8 µM | 360,000 tested, 1.2% active; in the data active = inhibition above about 30%
A number is an active result; . = inactive; / = no result given; + = active, no number.

SMILES	Mtb FBA inh	UGM FP inh	Rv3671c protease	GDH-TPI counter
CC(C)(C)NC(=O)NC(=O)COC(=O)Cc1coc2ccc3ccccc3c12	.	.	.	.
CCN(c1ccc(OC)cc1)S(=O)(=O)N1CCCC(C(=O)NCc2ccc(OC(C)C)cc2)C1 (centres undefined)	.	/	/	.
O=S(=O)(c1ccc(-c2cn3ccccc3n2)cc1)N1CCOCC1	+	.	.	.
Cc1oc2c(CN3CCC(C)CC3)c(O)ccc2c(=O)c1-c1ccccc1	181	.	.	.
COc1ccc(/C=N/NC(=O)c2cc3c(OC)ccc(OC)c3[nH]2)cc1O	.	.	.	43
COc1ccc(/C=C/C(=O)NC(=S)NNC(=O)c2cc(OC)c(OC)c(OC)c2)cc1OC	.	.	.	51
COc1ccc(Cl)cc1-n1c(N)c(C(N)=O)sc1=S	.	.	.	37.1
CS(=O)(=O)c1ccc2nc(NC(=O)c3ccc(Cl)cc3)sc2c1	.	.	.	.
COc1ccccc1CNC(=O)C1CCCN(S(=O)(=O)c2c(C)[nH]c(=O)[nH]c2=O)C1 (centres undefined)	65	.	.	.
Cc1cc(N2CCOCC2)nc2ccc(NC(=O)CCC(=O)N3CCC(C)CC3)cc12	54	.	.	.
CCCCN1CC(=O)N2[C@H](c3ccc(OC)cc3)[C@@H]3C(=O)N(CC)C(=O)[C@@H]3[C@]2(C)C1=O	.	.	.	.
CCCC(=O)Nc1ccc(Cc2ccc(NC(=O)CCC)c(C(=O)O)c2)cc1C(=O)O	.	11.3	.	.
CCOc1ccc(S(=O)(=O)N2CCC(C(=O)NCC3CCCO3)CC2)cc1Cl (centres undefined)	.	.	.	.
CCN1C(=O)/C(=C\N(C(C)=O)c2ccccc2)OC1=S	.	.	.	63
NS(=O)(=O)c1ccc(-c2ccc(C=O)o2)cc1	.	.	.	34
CCCS(=O)(=O)c1c(S(=O)(=O)CCC)c2cc(-c3ccncc3)ccn2c1C(=O)OC	+	.	.	.
COc1ccc([N+](=O)[O-])cc1/C=N/NC(=O)Cc1ccccc1	.	.	.	.
COc1ccccc1C(=O)Nc1ccc2c(C)cc(=O)oc2c1	.	.	.	.
Cc1cc(C)n2cc(CSCc3ccco3)nc2n1	.	.	.	.
Cc1ccc(N(C(=O)CNC(=O)c2ccco2)C(C(=O)NC2CCCCC2)c2ccncc2)c(C)c1 (centres undefined)	.	.	.	.
COc1ccc(NC(=O)c2cc3c(=O)n4ccccc4nc3n2C)cc1OC	.	.	.	.
COCCCn1c(=O)c2ccccc2n(CC(=O)NCCC2=CCCCC2)c1=O	.	.	.	.
c1cncc(Nc2c3ccccc3nc3ccccc23)c1	40	.	.	.
CN(CCO)c1ccc(C=NNc2ccc([N+](=O)[O-])cc2S(=O)(=O)Nc2ccccc2C(=O)O)cc1	.	.	.	33
O=C(Nc1nccs1)c1ccc(-c2cccc([N+](=O)[O-])c2)o1	.	.	.	.
SMILES	Mtb FBA inh	UGM FP inh	Rv3671c protease	GDH-TPI counter
CCCc1c(C)[nH]c2ccc(C(=O)O)cc2c1=S	.	/	/	.
CCC(CC)C(=O)N1N=C(c2ccc(NS(C)(=O)=O)cc2)CC1c1ccc(C)cc1 (centres undefined)	+	.	.	.
Cc1cc(OCC(=O)Nc2ccc(S(=O)(=O)N3CCN(C)CC3)cc2)ccc1Cl	141	.	.	.
Cc1ccc(NC(=S)/C(C#N)=C2/Nc3ccccc3S2)cc1	.	/	/	.
C/C(=C\C(=O)c1ccccc1)NCc1ccc(F)cc1	.	.	.	31
Cc1[nH]n(-c2ncc(-c3ccccc3)s2)c(=O)c1C(c1ccc(Cl)cc1)C(C#N)C#N (centres undefined)	.	.	.	.
COc1ccc(/C=N/Nc2ncnc(Cl)c2N)cc1OC	.	.	.	.
CCN(/N=C/c1cccs1)c1cc(=O)n(C)c(=O)[nH]1	.	.	.	43
COc1ccc(C=NNC(=O)c2cc(C)oc2C)cc1O	.	.	.	31
CN(/N=C/c1cccs1)c1cc(=O)n(C)c(=O)[nH]1	.	.	.	48
Cc1cc(C=O)c(O)cc1O	.	.	.	52.2
O=C(Nc1nc(-c2ccccn2)cs1)c1ccc(Cl)s1	.	.	.	36
Cc1nc(CC(=O)c2ccc(O)cc2O)cs1	.	.	.	33
CCN1CCN(c2cc3c(cc2F)c(=O)c(C(=O)O)cn3C2CC2)CC1	.	.	.	.
COc1ccc(C(=O)CC(=O)c2ccccc2O)cc1	171.1	.	.	.
COCCCN1C(=O)C(=O)/C(=C(/O)c2ccc(OCC(C)C)cc2C)C1c1cccnc1 (centres undefined)	.	.	.	44.2
CC(=O)c1ccc(NC(=S)N2CCN(S(=O)(=O)c3ccc(F)cc3)CC2)cc1	.	.	.	.
CCN(CC)c1ccc(/C=N/NC(=O)CCC(=O)NCc2ccccc2)c(O)c1	.	.	.	40
COC(=O)N/N=C/c1cccs1	.	.	.	.
N#Cc1nc(-c2cccs2)oc1NCCc1ccccc1	+	.	.	.
O=C(N/N=C/c1ccc2c(c1)OCO2)c1ccc(NC(=O)c2ccccc2Cl)cc1	.	.	.	35.3
Cc1cc(/C=C(\C#N)C(=O)OCC(=O)Nc2ccc(OC(F)F)cc2)c(C)n1CC(C)C	.	.	.	31
COc1ccc(/C=C(/NC(=O)/C=C/c2ccccc2)C(=O)NCCCCCC(=O)O)cc1	.	.	.	32
O=C1CCNc2cc3ccccc3cc21	.	.	.	.
C=C(C)Cn1c(CN(C)Cc2ccccc2)nc2c1c(=O)n(C)c(=O)n2C	.	.	.	.
SMILES	Mtb FBA inh	UGM FP inh	Rv3671c protease	GDH-TPI counter
Cc1cc(=O)oc2n[nH]c(-c3ccccc3)c12	.	.	.	.
COc1cc(-c2cc(=O)c3ccc(O)cc3o2)cc(OC)c1OC	.	/	/	.
CCOC(=O)c1cnc2c(-c3ccc(Cl)cc3)cnn2c1C	.	.	.	.
COc1ccc(CSC2=C(C#N)C(=O)NC3(CCCCC3)S2)cc1	.	/	/	34.2
O=C(COC(=O)c1cccc(Cl)c1)Nc1cc(S(=O)(=O)N2CCOCC2)ccc1N1CCOCC1	.	/	/	.
O=C(N/N=C/c1ccc2c(c1)OCO2)c1cccc(NC(=O)c2ccccc2Cl)c1	.	.	.	.
CCOC(=O)CSc1nc2c(sc(=S)n2Cc2ccco2)c(=O)n1-c1ccccc1	.	.	.	33
CCC(CC)CN1C(N(C)C)=NC[C@@H]1CC(C)C	.	.	.	.
O=C(N/N=C/c1ccncc1)c1cccc(N/N=C/c2ccncc2)c1	.	.	.	.
CCC(CC)C(=O)N1N=C(c2ccc(NS(C)(=O)=O)cc2)CC1c1ccccc1 (centres undefined)	+	.	.	.
CCOc1c(C(N)=O)c(-c2ccccc2)c2c(=O)[nH]c3ccccc3n12	112	.	.	.
C=CCc1cc(/C=N/n2cnnc2)cc(OCC)c1O	.	.	.	.
CN1CCN(c2ccc(NC(=O)c3ccc(-c4ccc(Br)cc4)o3)cc2)CC1	.	.	.	.
Cc1cc(O)c(C(C)C)cc1N=Cc1ccc(N(C)C)cc1	.	/	/	46.5

Screens (PubChem)
